Measured values taken from PubChem BioAssay AID1159580 (chemical genetic matrix, 2015).
Among all 5,500 compounds or so, about 2,000 (36%) were called active. About 18% were inconclusive and are not listed. No stated cut-off is given here; in the data, active means normalized growth mostly below about 0.91 (no sharp cut-off); inconclusive means no clear call, values can overlap the other calls; inactive means mostly above about 0.92. Some of the results follow.

Test: chemical genetic growth profiling, strain panel (AID 1159580);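 further: tested at 20 µM; growth read once vehicle control cultures reached saturation at 30 °C; 1 = growth at the plate median or of vehicle wells; lower values mean less growth of the strain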
Details: growth OD
[1] = S. cerevisiae deletion strains, locus YAL013W, strain DEP1, hits give low values
[2] = S. cerevisiae deletion strains, locus YDL101C, strain DUN1, hits give low values
[3] = S. cerevisiae deletion strains, locus YDR150W, strain NUM1, hits give low values
[4] = S. cerevisiae deletion strains, locus YEL061C, strain CIN8, hits give low values
[5] = S. cerevisiae deletion strains, locus YGR078C, strain PAC10, hits give low values
[6] = S. cerevisiae deletion strains, locus YHR030C, strain SLT2, hits give low values
[7] = S. cerevisiae deletion strains, locus YHR087W, strain rtc3, hits give low values
[8] = S. cerevisiae deletion strains, locus YJR043C, strain POL32, hits give low values
[9] = S. cerevisiae deletion strains, locus YJR075W, strain HOC1, hits give low values
[10] = S. cerevisiae deletion strains, locus YLR039C, strain RIC1, hits give low values
[11] = S. cerevisiae deletion strains, locus YLR058C, strain SHM2 (second series), hits give low values
[12] = S. cerevisiae deletion strains, locus YLR085C, strain ARP6, hits give low values
[13] = S. cerevisiae deletion strains, locus YLR262C, strain YPT6, hits give low values
[14] = S. cerevisiae deletion strains, locus YML094W, strain GIM5, hits give low values
[15] = S. cerevisiae deletion strains, locus YMR219W, strain ESC1, hits give low values
[16] = S. cerevisiae deletion strains, locus YMR263W, strain SAP30, hits give low values
[17] = S. cerevisiae deletion strains, locus YNL153C, strain GIM3, hits give low values
[18] = S. cerevisiae deletion strains, locus YNL298W, strain CLA4 (second series), hits give low values
[19] = S. cerevisiae deletion strains, locus YNL322C, strain KRE1, hits give low values
[20] = S. cerevisiae deletion strains, locus YNR030W, strain Alg12, hits give low values
[21] = S. cerevisiae deletion strains, locus YPL055C, strain LGE1, hits give low values
[22] = S. cerevisiae deletion strains, locus YPL241C, strain CIN2, hits give low values
[23] = S. cerevisiae deletion strains, locus YPR135W, strain CTF4, hits give low values
[24] = S. cerevisiae strains, strain wild type, hits give low values

Measured: normalized growth

O=C1NN(c2ccccc2)C(=S)Nc2ccccc21
inactive: [1] 1 | S. cerevisiae deletion strains, locus YBR229C, strain ROT2, hits give low values 1.01 | [2] 0.988 | [3] 0.994 | [4] 1.01 | [5] 0.986 | [6] 0.986 | [7] 1 | S. cerevisiae deletion strains, locus YJL187C, strain SWE1, hits give low values 0.988 | [8] 0.997 | [9] 0.994 | [10] 0.994 | [11] 1 | [12] 0.984 | [13] 0.999 | [14] 0.987 | [15] 0.999 | [16] 0.996 | S. cerevisiae deletion strains, locus YMR307W, strain GAS1, hits give low values 0.965 | [17] 0.978 | [18] 1.01 | [19] 1.01 | [20] 1 | [21] 1.02 | [22] 0.98 | [23] 0.979 | [24] 1.01

S=C1NC2(CCCCC2)NN1c1ccccc1
inactive: [2] 0.92 | [3] 0.836 | [7] 0.987 | [8] 0.94 | [9] 0.908 | [11] 0.98 | [15] 0.956 | [19] 0.988
active: [1] 0.869 | S. cerevisiae deletion strains, locus YCL061C, strain MRC1, hits give low values 0.892 | [4] 0.14 | [5] 0.761 | [6] 0.1 | S. cerevisiae deletion strains, locus YKL190W, strain CNB1, hits give low values 0.0617 | [10] 0.116 | [12] 0.0768 | [13] 0.114 | [14] 0.0764 | [16] 0.895 | [17] 0.884 | [18] 0.0996 | [20] 0.0942 | S. cerevisiae deletion strains, locus YOL006C, strain TOP1, hits give low values 0.088 | [21] 0.759 | [22] 0.0946 | [23] 0.223 | [24] 0.0726
